Key:
[1] = target: Sphingosine kinase 1 (Homo sapiens) (UniProt Q9NYA1); conditions: at 1 µM;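 also: mean SPHK1 inhibition value reported from the GSK PKIS kinase panel screen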
[2] = target: T1, Sphingosine kinase 2 (Homo sapiens) (UniProt Q9NRA0); conditions: at 0.1 µM
T1 sequence (whole entry): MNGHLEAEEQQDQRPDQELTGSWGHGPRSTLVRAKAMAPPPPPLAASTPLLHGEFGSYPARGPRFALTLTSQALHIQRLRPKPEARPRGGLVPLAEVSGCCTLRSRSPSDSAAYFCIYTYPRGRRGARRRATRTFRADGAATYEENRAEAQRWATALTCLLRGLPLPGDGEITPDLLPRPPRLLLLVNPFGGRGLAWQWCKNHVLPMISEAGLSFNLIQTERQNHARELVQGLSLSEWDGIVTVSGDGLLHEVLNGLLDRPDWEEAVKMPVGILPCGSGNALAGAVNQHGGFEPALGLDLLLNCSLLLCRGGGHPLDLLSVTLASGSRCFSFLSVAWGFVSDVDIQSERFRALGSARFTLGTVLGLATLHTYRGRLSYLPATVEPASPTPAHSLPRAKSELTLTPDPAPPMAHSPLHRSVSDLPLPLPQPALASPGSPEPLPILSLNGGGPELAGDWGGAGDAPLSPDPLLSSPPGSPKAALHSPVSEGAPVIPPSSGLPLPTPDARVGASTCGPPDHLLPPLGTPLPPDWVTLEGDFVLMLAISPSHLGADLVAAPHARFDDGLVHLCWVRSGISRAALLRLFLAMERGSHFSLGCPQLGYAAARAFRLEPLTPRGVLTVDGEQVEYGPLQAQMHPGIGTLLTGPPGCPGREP

[3] = target: T1, Sphingosine kinase 2 (Homo sapiens); conditions: at 1 µM
[4] = target: Casein kinase II subunit alpha (Homo sapiens) (UniProt P68400); conditions: at 0.1 µM
Casein kinase II subunit alpha (Homo sapiens), sequence (P68400 whole entry, looked up): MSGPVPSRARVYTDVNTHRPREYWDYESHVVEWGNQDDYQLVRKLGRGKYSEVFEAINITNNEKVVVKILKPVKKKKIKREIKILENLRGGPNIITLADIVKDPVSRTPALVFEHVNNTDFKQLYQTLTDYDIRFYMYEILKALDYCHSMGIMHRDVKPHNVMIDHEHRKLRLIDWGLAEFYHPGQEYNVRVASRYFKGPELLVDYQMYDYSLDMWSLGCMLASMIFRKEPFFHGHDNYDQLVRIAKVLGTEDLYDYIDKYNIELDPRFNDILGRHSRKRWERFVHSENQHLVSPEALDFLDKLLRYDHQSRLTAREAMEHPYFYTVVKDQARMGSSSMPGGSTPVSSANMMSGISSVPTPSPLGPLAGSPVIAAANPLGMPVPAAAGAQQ

[5] = target: Casein kinase II subunit alpha (Homo sapiens) (UniProt P68400); conditions: at 1 µM
[6] = target: T2, Inhibitor of nuclear factor kappa-B kinase subunit alpha (Homo sapiens) (UniProt O15111); conditions: at 0.1 µM
T2 sequence (whole entry): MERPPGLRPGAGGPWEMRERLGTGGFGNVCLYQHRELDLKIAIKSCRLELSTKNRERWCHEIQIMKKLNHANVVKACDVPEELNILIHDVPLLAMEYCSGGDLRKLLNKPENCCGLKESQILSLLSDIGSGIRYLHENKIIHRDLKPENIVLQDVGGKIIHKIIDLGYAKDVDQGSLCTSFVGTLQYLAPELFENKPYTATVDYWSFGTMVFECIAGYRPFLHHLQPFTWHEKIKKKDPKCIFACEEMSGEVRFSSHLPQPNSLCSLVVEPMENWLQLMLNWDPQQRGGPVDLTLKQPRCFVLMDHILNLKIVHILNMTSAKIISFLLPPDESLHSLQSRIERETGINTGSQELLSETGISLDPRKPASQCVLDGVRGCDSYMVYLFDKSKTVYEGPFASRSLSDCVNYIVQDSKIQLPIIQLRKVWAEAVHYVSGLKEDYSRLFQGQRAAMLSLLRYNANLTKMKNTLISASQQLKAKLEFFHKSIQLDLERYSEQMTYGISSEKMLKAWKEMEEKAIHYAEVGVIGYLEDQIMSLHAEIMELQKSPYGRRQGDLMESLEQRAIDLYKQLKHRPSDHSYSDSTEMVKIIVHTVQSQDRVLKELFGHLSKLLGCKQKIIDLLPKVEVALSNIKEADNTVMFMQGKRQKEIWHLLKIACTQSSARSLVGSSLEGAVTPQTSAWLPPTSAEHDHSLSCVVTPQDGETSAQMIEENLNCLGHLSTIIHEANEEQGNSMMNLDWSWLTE

[7] = target: T2, Inhibitor of nuclear factor kappa-B kinase subunit alpha (Homo sapiens); conditions: at 1 µM
[8] = target: T3, Inhibitor of nuclear factor kappa-B kinase subunit beta (Homo sapiens) (UniProt O14920); conditions: at 0.1 µM
T3 sequence (whole entry): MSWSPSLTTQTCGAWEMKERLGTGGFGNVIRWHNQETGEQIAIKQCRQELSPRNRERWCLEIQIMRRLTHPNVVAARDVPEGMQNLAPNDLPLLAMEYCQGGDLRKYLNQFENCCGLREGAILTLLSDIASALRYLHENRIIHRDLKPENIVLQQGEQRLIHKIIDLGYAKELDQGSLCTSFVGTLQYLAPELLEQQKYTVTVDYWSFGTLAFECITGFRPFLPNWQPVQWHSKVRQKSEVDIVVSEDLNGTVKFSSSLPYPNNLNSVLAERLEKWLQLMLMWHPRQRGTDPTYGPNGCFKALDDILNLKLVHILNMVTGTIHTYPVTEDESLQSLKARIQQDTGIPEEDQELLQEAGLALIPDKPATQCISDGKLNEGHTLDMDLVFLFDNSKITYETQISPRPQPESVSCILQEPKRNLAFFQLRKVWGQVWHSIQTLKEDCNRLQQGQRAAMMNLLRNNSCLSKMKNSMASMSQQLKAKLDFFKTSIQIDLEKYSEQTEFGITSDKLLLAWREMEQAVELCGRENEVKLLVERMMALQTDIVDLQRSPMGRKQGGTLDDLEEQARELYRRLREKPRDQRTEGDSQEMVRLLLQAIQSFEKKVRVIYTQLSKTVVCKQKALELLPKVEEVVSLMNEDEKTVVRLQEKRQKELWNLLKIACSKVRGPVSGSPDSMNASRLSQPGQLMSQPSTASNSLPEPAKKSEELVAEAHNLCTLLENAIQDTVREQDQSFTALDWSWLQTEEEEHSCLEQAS

[9] = target: T3, Inhibitor of nuclear factor kappa-B kinase subunit beta (Homo sapiens); conditions: at 1 µM
[10] = target: T4, Inhibitor of nuclear factor kappa-B kinase subunit epsilon (Homo sapiens) (UniProt Q14164); conditions: at 0.1 µM
T4 sequence (whole entry): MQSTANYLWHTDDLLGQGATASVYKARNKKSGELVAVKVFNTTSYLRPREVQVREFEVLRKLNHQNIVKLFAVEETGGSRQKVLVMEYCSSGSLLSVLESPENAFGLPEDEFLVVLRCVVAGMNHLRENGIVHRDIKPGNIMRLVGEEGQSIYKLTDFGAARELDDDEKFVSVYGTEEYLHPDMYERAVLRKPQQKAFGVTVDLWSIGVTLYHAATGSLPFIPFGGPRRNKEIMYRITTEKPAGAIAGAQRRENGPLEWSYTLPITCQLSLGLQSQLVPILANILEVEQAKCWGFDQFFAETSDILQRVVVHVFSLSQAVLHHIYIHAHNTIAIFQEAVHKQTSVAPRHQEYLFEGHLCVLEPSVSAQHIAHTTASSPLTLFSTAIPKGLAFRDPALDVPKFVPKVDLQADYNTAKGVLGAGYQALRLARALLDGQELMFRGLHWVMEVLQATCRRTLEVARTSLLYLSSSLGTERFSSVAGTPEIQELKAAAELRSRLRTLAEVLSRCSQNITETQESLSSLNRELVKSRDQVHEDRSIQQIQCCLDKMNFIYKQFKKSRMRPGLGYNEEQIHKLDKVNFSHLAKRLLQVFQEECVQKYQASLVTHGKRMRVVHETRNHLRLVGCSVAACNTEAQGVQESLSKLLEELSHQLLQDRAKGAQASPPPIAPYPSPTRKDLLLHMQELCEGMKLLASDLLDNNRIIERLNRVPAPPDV

[11] = target: T4, Inhibitor of nuclear factor kappa-B kinase subunit epsilon (Homo sapiens); conditions: at 1 µM
[12] = target: T5, Serine/threonine-protein kinase Nek1 (Homo sapiens) (UniProt Q96PY6); conditions: at 0.1 µM
T5 sequence (whole entry): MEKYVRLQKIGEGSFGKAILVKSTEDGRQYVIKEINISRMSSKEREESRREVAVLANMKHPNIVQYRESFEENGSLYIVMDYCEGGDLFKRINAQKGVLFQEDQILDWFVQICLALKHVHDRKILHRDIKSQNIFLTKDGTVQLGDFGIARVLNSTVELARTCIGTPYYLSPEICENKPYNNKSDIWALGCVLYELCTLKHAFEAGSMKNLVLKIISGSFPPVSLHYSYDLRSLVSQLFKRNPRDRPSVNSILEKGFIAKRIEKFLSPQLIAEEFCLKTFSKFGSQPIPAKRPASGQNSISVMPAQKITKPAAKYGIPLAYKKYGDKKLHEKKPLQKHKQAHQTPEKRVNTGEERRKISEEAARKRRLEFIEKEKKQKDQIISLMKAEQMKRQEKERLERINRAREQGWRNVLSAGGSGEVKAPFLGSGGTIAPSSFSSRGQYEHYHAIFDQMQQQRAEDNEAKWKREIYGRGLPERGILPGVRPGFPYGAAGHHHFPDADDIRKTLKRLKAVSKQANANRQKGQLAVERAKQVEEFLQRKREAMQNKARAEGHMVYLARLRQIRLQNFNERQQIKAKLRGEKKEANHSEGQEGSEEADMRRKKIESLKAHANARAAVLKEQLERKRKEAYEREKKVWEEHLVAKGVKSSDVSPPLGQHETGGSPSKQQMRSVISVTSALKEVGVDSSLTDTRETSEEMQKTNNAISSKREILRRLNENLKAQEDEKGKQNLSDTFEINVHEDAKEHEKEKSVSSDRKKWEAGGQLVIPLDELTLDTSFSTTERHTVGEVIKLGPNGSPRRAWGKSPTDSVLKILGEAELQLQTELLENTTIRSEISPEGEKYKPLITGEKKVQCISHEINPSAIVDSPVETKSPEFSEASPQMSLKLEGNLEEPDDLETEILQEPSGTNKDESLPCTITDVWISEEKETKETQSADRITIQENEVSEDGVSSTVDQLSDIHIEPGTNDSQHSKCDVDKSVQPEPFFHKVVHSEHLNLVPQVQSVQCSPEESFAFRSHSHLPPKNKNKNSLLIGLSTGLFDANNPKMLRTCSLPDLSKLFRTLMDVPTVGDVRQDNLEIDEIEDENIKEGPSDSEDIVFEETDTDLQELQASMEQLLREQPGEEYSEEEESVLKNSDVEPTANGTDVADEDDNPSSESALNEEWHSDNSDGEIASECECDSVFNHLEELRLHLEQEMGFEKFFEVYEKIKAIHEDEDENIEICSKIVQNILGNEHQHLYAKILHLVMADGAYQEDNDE

[13] = target: T5, Serine/threonine-protein kinase Nek1 (Homo sapiens); conditions: at 1 µM
[14] = target: T6, Serine/threonine-protein kinase Nek2 (Homo sapiens) (UniProt P51955); conditions: at 0.1 µM
T6 sequence (whole entry): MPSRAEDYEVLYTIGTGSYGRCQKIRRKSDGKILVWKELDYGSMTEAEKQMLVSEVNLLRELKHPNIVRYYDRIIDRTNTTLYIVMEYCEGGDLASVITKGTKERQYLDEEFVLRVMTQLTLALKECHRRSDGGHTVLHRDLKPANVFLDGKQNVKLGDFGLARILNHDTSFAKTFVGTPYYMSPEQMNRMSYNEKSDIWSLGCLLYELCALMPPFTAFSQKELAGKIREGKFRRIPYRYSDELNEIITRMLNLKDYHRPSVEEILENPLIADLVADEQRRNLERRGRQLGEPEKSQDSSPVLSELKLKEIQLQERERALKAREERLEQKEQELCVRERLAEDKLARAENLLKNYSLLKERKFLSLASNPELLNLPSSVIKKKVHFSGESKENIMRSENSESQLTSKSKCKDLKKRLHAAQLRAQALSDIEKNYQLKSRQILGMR

[15] = target: T6, Serine/threonine-protein kinase Nek2 (Homo sapiens); conditions: at 1 µM
[16] = target: Serine/threonine-protein kinase Nek6 (Homo sapiens) (UniProt Q9HC98); conditions: at 0.1 µM
Serine/threonine-protein kinase Nek6 (Homo sapiens), sequence (Q9HC98 whole entry): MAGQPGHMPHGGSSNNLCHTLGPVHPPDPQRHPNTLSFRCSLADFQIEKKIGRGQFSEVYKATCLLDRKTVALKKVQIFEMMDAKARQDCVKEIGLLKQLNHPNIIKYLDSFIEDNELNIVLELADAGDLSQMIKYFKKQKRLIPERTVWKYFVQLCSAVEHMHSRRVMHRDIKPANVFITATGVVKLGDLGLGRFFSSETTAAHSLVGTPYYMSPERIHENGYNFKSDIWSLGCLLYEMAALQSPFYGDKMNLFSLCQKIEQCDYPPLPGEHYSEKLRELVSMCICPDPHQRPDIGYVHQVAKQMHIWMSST

[17] = target: Serine/threonine-protein kinase Nek6 (Homo sapiens) (UniProt Q9HC98); conditions: at 1 µM
[18] = target: Serine/threonine-protein kinase Nek7 (Homo sapiens) (UniProt Q8TDX7); conditions: at 0.1 µM
Serine/threonine-protein kinase Nek7 (Homo sapiens), sequence (Q8TDX7 whole entry, looked up): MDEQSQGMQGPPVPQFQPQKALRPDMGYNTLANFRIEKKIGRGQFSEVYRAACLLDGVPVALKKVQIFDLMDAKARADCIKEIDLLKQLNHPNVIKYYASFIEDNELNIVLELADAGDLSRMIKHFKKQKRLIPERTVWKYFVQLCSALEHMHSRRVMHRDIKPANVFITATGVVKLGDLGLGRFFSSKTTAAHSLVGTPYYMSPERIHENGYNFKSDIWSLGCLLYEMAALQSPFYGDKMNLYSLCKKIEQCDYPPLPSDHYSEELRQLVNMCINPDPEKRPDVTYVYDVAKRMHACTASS

[19] = target: Serine/threonine-protein kinase Nek7 (Homo sapiens) (UniProt Q8TDX7); conditions: at 1 µM
[20] = target: T7, Serine/threonine-protein kinase Nek9 (Homo sapiens) (UniProt Q8TD19); conditions: at 0.1 µM;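 also: reported value is the mean percent inhibition of NEK9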
T7 sequence (whole entry): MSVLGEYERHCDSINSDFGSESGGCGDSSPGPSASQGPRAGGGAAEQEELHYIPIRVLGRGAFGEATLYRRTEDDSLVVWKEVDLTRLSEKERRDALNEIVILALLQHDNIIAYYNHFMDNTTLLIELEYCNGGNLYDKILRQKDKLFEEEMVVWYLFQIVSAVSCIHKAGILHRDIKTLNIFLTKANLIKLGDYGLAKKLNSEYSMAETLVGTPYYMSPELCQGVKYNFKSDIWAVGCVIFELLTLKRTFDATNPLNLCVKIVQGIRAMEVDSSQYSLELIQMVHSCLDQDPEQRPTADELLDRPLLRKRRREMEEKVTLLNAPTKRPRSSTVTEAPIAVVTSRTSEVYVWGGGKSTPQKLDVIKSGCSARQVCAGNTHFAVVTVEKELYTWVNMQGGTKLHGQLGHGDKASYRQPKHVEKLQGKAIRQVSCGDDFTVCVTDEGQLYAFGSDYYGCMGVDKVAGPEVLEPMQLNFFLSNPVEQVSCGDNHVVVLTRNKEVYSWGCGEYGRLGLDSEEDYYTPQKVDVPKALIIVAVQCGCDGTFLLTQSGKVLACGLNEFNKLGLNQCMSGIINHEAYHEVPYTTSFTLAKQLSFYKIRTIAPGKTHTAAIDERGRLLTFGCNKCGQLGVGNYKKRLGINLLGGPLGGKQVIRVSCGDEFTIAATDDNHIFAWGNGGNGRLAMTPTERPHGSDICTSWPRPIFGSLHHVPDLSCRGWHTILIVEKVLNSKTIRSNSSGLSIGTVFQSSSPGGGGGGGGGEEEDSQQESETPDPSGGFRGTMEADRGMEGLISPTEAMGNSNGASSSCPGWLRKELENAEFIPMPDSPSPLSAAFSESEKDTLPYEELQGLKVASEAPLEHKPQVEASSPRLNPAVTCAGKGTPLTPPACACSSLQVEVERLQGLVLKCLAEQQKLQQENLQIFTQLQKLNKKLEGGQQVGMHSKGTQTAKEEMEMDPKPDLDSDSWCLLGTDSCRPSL

Sphingosine kinase 1 (Homo sapiens), sequence (Q9NYA1 whole entry): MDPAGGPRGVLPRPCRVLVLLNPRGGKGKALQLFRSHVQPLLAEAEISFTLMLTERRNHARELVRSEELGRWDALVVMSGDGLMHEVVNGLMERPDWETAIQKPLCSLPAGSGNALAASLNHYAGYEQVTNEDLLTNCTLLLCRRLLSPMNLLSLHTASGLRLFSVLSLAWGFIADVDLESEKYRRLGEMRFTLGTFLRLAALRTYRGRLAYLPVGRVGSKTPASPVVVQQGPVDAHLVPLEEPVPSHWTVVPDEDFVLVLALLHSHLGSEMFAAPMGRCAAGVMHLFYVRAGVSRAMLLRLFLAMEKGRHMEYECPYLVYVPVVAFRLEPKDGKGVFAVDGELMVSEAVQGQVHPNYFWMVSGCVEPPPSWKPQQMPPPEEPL

CN1CCC(C(=O)Nc2n[nH]c3nnc(-c4ccccc4)cc23)CC1
inhibition [1]: -3.46%
inhibition [2]: -0.94%
inhibition [3]: -2.16%
inhibition [4]: 6.73%
inhibition [5]: 12.2%
inhibition [6]: 6.86%
inhibition [7]: 1.13%
inhibition [8]: 11.4%
inhibition [9]: 12.4%
inhibition [10]: 7.37%
inhibition [11]: 6.54%
inhibition [12]: 2.01%
inhibition [13]: 4.86%
inhibition [14]: 5.31%
inhibition [15]: 4.22%
inhibition [16]: 2.59%
inhibition [17]: 0.5%
inhibition [18]: 5.74%
inhibition [19]: 4.97%
inhibition [20]: 12.7%

N#Cc1c(NC(=O)c2cccc3ccccc23)sc2c1CCCC2
inhibition [1]: -0.69%
inhibition [2]: 1.73%
inhibition [3]: 0.03%
inhibition [4]: 1.53%
inhibition [5]: -0.03%
inhibition [6]: 5.48%
inhibition [7]: 6.29%
inhibition [8]: 3.31%
inhibition [9]: 2.19%
inhibition [10]: 4.91%
inhibition [11]: 1.87%
inhibition [12]: 1.19%
inhibition [13]: 1.42%
inhibition [14]: 3.93%
inhibition [15]: 4.37%
inhibition [16]: 3.32%
inhibition [17]: 1.3%
inhibition [18]: 5.78%
inhibition [19]: 3.68%
inhibition [20]: 5.96%

— ChEMBL document CHEMBL1961873, “Compounds: GSK PKIS; Assays: Nanosyn kinase panel” (2012)
